Most compounds without a hit are left out; they make up all but 5.4% or so of the library.
GASC-1 inh: blocks human GASC-1 demethylase activity. 0.069% of 330,000 active. GST-JMJD2C(1-420) H3K9me3 demethylation, DELFIA europium. Q9H3R0. inhibition, % at 2.35 µM. AID 2099;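 active means more than half of a compound's replicate wells show inhibition beyond 50%, single wells judged on their own value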;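 further: signal counts dimethyl H3K9 product captured on neutravidin plate; 0% = median of DMSO wells and 100% = 0.3 times that DMSO median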
Target sequence (Q9H3R0 1-420 limits assumed): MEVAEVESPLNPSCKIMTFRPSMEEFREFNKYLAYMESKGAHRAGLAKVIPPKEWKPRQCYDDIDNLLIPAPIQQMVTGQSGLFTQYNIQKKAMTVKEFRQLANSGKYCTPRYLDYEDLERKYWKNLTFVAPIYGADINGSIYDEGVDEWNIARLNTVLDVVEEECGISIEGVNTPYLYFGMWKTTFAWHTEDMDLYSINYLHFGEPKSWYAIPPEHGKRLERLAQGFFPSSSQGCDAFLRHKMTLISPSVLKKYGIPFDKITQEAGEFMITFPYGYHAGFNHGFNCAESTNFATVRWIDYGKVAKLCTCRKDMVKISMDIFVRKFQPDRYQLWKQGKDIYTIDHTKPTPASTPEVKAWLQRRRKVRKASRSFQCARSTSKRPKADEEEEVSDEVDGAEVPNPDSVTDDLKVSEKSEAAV
SMARCA2 act: increases SMARCA2 function in MMTV reporter cells | MG213 cells, MMTV-luciferase reporter, dexamethasone, overnight | activation, % at 9.1 µM | 1% of 370,000 active | AID 652017; in the data active means activation above about 7.8%;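 further: 0% = vehicle wells and 100% = reference activator wells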
Granule exo inh: lytic granule exocytosis inhibition; TALL-104 LAMP-1 surface exposure, flow cytometry; cells stimulated with thapsigargin and PMA; inhibition, % at 10 µM; 0.66% of 360,000 active; AID 651702;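 active means inhibition above about 55%, limit read from the data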
ALR H2O2 inh: inhibitors of human sulfhydryl oxidase ALR | P55789 | purified ALR, DTT oxidation, H2O2 HRP-luminol luminescence | 3.8% of 290,000 active | inhibition, % (no concentration beside the values);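 active means mean replicate inhibition above about 79%, with every replicate also reaching it, limit read from the data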
Target sequence (P55789 whole entry, looked up): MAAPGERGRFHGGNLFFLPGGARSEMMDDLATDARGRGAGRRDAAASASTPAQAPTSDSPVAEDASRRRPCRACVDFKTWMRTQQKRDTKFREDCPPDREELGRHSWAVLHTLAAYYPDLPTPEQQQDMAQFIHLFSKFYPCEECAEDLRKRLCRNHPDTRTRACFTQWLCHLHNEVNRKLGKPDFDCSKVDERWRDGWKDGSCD
M18AAP inhibitor: blocks P. falciparum M18 aspartyl aminopeptidase; recombinant PfM18AAP, H-Glu-NHMec fluorogenic cleavage; inhibition, % at 7.35 µM; 1.2% of 290,000 active; AID 1822;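 active means inhibition above the campaign mean inhibition over all tested compounds plus 3 SD, cut at about 28% in these data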;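 further: 0% = plate median of test compound wells and 100% = 2 mM ZnCl2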
MIN6 prolif: induces beta-cell replication in MIN6 cells; 0.29% of 330,000 active; AID 2380; MIN6 cells proliferation, ATPlite luminescence, 48 h; cells starved in 0.2% serum; 100% = growth in 10% serum; proliferation, % at 10 µM;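 active means compounds whose signal lies at least 3.5 SD above the mean of all wells on their plate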;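 further: 0% = DMSO-treated cells in low-serum medium and 100% = 10% serum control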
Active calls of the source: *; . = no result given.

SMILES	GASC-1 inh	SMARCA2 act	Granule exo inh	ALR H2O2 inh	M18AAP inhibitor	MIN6 prolif
Fc1cccc(Cl)c1CN1CCN(c2ncc(Cc3ccccc3)cn2)CC1	.	-4.0	.	.	.	.
COc1ccc(/C=N/NC(=O)CCn2nc(C)cc2C)cc1	1.7	-0.1	-3.6	-16.6	1.6	1.2
CCN(CC)c1ccc(C2C(C(=O)OCCOC)=C(C)NC3=C2C(=O)CCC3)cc1 (configuration not stated)	5.6	-2.5	4.4	98.7*	11.7	-0.7
Cc1cc(C)nc(NS(=O)(=O)c2ccc(NC(=O)CSc3ncn[nH]3)cc2)n1	11.9	-5.3	0.5	-0.1	19.7	-1.4
CN(C)c1cccc(C(=O)NNC(=S)NC2CC3CCC2C3)c1 (configuration not stated)	-4.8	-0.9	-1.4	84.6*	-2.1	-4.8
CCOC(=O)C1=C(C)NC(=O)NC1c1ccc(N(C)C)cc1 (configuration not stated)	8.9	-1.5	-2.2	.	6.2	0.0
C[C@H]1CN([C@@H](C)CO)S(=O)(=O)c2ccc(C#Cc3cccnc3)cc2O[C@@H]1CN(C)C(=O)Nc1ccc2c(c1)OCO2	.	-3.3	-15.5	.	.	.
CCOc1cc(/C=C2/SC(=S)NC2=O)ccc1OC(=O)c1ccco1	-20.7	0.6	15.3	97.9*	-5.2	-4.4
Cc1ccc(NC2Nc3cc(C)nn3S2)c(C)c1 (configuration not stated)	-4.8	0.1	-5.5	86.8*	9.1	0.1
CCOC(=O)C1=C(C)NC(=O)NC1c1ccc(N(CC)CC)cc1 (configuration not stated)	-0.8	-1.8	-2.3	98.2*	7.4	-0.9
Cc1ccc([N+](=O)[O-])cc1N/C=C1\CCc2ccccc2C1=O	-2.9	-1.9	57.1*	-5.3	2.1	-2.9
CCOc1ccc(C=NNC(=O)c2cc(-c3ccc(Cl)cc3)n[nH]2)cc1	.	-1.5	.	.	.	.
O=C(Nc1cccc(C(F)(F)F)c1)OC1CCC12CCC(c1ccccc1)CC2 (configuration not stated)	.	0.8	.	.	.	.
CC(c1ccccc1)n1c(SCC(=O)N2CC(=O)Nc3ccccc32)nc2ccccc2c1=O (configuration not stated)	-5.4	-1.1	18.5	-2.5	0.4	0.0
Cc1cc(C)c2nc(N3C(=O)C(O)=C(C(=O)c4ccco4)C3c3cccc(O)c3)sc2c1 (configuration not stated)	-2.9	0.3	12.8	99.2*	.	-5.4
Cc1cc(O)ccc1NC(=O)c1ccccc1	5.1	-1.6	-2.8	98.8*	0.5	-1.8
O=C1CSC(=S)N1/N=C/c1ccc(Cl)c([N+](=O)[O-])c1	-0.3	.	.	5.8	21.8	-5.6
COC(=O)C1=C(C(=O)OC)SC2(S1)C(C(=O)OC)=C(C(=O)OC)SC1=C2c2cc(C)ccc2NC1(C)C	9.5	0.1	6.7	2.2	29.3*	-6.7
COc1ccc(CNCC#Cc2ccc(C(F)(F)F)cc2)c(OC)c1	.	-4.8	.	.	.	.
Cc1ccc(C(=O)Nc2oc(-c3ccccc3)cc2C#N)cc1	-14.8	0.2	0.9	26.5	-2.6	-3.1
COc1ccc(C(=O)NC2CC3CCCC(C2)N3Cc2ccccc2)cc1 (configuration not stated)	60.0*	-1.7	9.2	-17.2	2.8	2.3
COC(=O)c1cc(C(C)c2c[nH]c3ccccc23)n2ccccc12 (configuration not stated)	.	-0.2	.	.	.	.
CC(C)C(=O)Nc1ccc2c(c1)nc1n2CCSC1	0.2	-1.1	-0.3	98.6*	9.1	4.2
Cc1nn(-c2ccccc2)c2sc(C(=O)NCc3ccc4c(c3)OCO4)cc12	.	-4.6	.	.	.	.
CC(=O)N1CCN=C1SCc1ccc(C(F)(F)F)cc1	0.3	-2.2	-19.1	99.0*	-5.5	-2.6
SMILES	GASC-1 inh	SMARCA2 act	Granule exo inh	ALR H2O2 inh	M18AAP inhibitor	MIN6 prolif
CCCS(=O)(=O)c1nnnn1-c1cccc(OC)c1	10.0	.	19.4	97.9*	-36.6	.
O=C(c1ccoc1)N1CCCC(Nc2ccc(F)c(F)c2)C1 (configuration not stated)	-3.5	1.9	1.5	59.4	-0.8	-2.2
COc1ccc(C(=O)N/N=C(\Cc2ncc[nH]2)c2ccccc2)cc1	-11.8	3.2	-8.0	86.8*	7.8	-5.4
C[C@H](O)[C@@H]1C(=O)N2CCc3c([nH]c4cccc(-c5ccccc5)c34)[C@@H]2C[C@@H]1N(C)C(=O)C1CCCCC1	.	-0.1	.	.	.	.
CC1(C)CC(=O)C=C(C2CC2)C1=O	.	-2.0	.	.	.	.
Nc1ccc2nc(-c3ccc(N)c(Cl)c3)[nH]c2c1	-13.4	2.9	-0.6	99.0*	10.7	-4.8
O=C(N/N=C\c1ccc(-c2ccccc2[N+](=O)[O-])o1)C1COc2cc3ccccc3cc2O1 (configuration not stated)	-9.9	-0.2	4.5	-3.0	5.3	-3.6
O=c1c2ccccc2c(-c2ccccc2)nn1Cc1c(Cl)cccc1Cl	-18.7	-1.1	-2.2	1.8	1.9	-4.2
CCn1nc(NS(=O)(=O)c2ccc([N+](=O)[O-])cc2)c2cc3ccc(C)cc3nc21	2.9	-1.5	-1.2	21.4	0.7	-4.9
O=C(N[C@H](Cc1ccccc1)C(=O)NCc1ccc2c(c1)OCO2)[C@H]1O[C@@H](n2ccc(=O)[nH]c2=O)[C@H](O)[C@@H]1O	.	-0.6	.	.	.	.
Nn1cnnc1N/N=C\c1ccc(-c2ccccc2[N+](=O)[O-])o1	-3.6	3.5	-0.3	.	53.9*	.
CCOc1cc(/C=N/N=C2/NC(=O)C(CC(=O)O)S2)ccc1OCc1ccccc1Cl (configuration not stated)	2.1	-5.7	5.8	97.7*	6.3	-3.4
CCCCCCCCN1C(=O)[C@@H](CC(=O)NCCCCc2ccccc2)C[C@@]2(C(=O)OC)C1=C[C@H](C(C)(C)C)O[C@@H]2C	.	-0.1	.	.	.	.
CCC(NC(=O)c1cccc2c1C(=O)N(Cc1cccnc1)C2)c1ccccc1 (configuration not stated)	.	-6.7	.	.	.	.
COc1ccc(CCNC(=O)c2cc(S(=O)(=O)N3CCc4ccccc43)ccc2F)cc1OC	.	2.1	-1.1	.	.	.
S=C(c1ccc(N2CCCC2)cc1)N1CCCCC1	14.5	3.7	-1.1	98.6*	3.8	-0.7
NC(=O)c1ccsc1NC(=O)COC(=O)Cc1cccc2ccccc12	-0.6	-6.8	3.8	96.8*	1.0	-7.0
COc1cc2c(cc1OC)C(c1ccc3c(c1)OCO3)C1=C(CC(C)(C)CC1=O)N2 (configuration not stated)	13.0	-1.7	1.8	98.5*	-9.8	-3.6
COc1ccc(NC(=O)CSc2nnc(Cc3ccccc3)c(=O)n2N)cc1OC	1.8	2.7	-19.7	93.1*	.	-2.6
C[n+]1c2n(c3ccccc31)N=C(c1ccc(Cl)cc1)CS2	-2.2	-5.0	-0.6	98.7*	4.8	-6.3
Oc1ccc(/C=N/NC(=S)NCC2CCCO2)cc1 (configuration not stated)	1.5	-1.8	2.2	98.3*	11.8	0.0
O=C(OCCN1CCCC12CCC(c1ccccc1)CC2)c1ccccc1 (configuration not stated)	.	-0.4	.	.	.	.
COC(=O)[C@]12C[C@H](CC(=O)NCc3cccc4ccccc34)C(=O)N(Cc3cccc4ccccc34)C1=C[C@H](C1CCCC1)O[C@@H]2C	.	-3.5	.	.	.	.
CC/C(=C(/CC)c1ccc(O)cc1)c1ccc(O)cc1	18.5	-1.8	4.8	99.0*	-10.5	-7.8

Compound activity as filed in PubChem.
